Assay outcomes from PubChem.
ALR inh = inhibitors of human ALR sulfhydryl oxidase, primary screen, biochemical, H2O2 detection, HRP-luminol luminescence, single point | purified ALR, DTT oxidation | inhibition, % (test concentration not listed) | hit rate 3.8% among 290,000 | AID 485317, 2010;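 active means mean replicate inhibition above about 79%, with every replicate also reaching it, limit read from the data; inconclusive means only one of the two criteria met; inactive means mean below limit and not every replicate reaching it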
Target sequence (P55789 whole entry, looked up): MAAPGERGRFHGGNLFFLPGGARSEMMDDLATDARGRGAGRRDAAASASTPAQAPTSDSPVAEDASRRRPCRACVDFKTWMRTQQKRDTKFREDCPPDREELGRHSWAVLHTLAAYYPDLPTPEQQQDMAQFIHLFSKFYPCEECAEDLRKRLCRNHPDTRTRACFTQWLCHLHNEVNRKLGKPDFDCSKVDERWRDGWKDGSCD
MLLE-PAM2 inh = inhibitors of PABP1 MLLE–PAM2 peptide binding, primary screen, biochemical, fluorescence polarization, FITC-PAM2, GST-MLLE | inhibition, % at 20 µM | Polyadenylate-binding protein 1 (Homo sapiens), P11940 | hit rate 0.36% among 360,000 | AID 588489, 2011; in the data active means inhibition above about 35%, passing the limit was not always enough
PABP polyA inh = PABP poly(A) RNA binding inhibitors, primary screen, biochemical, fluorescence polarization, uHTS | Polyadenylate-binding protein 1 (Homo sapiens), P11940 | inhibition, % at 35 µM | hit rate 1% among 290,000 | AID 2014, 2009;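 further: calls also rest on retests at 20 µM and on dose response follow-up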
eIF4H FP inh = human eIF4H binding inhibitors, primary screen, translation initiation inhibitor project, biochemical, uHTS, fluorescence polarization | Eukaryotic translation initiation factor 4H (Homo sapiens), Q15056 | eIF4H fluorescence polarization binding assay | inhibition, % at 35 µM | hit rate 0.94% among 290,000 | AID 2012, 2009;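 further: calls also rest on retests at 20 µM and on dose response follow-up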
Efflux pump inh = inhibitors of Candida efflux pumps in yeast, primary screen, S. cerevisiae, Nile Red, multiplex. inhibition, % at 10 µM. hit rate 0.44% among 330,000. S. cerevisiae Candida pump triplex;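 active means plate passing quality check with inhibition over a set limit, or well fluorescence over plate mean plus 4 SD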;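 further: Nile Red retained in pooled yeast measured as flow cytometry median fluorescence; higher means more Nile Red kept so more efflux inhibition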
SUMO HTRF inh = inhibitors of in vitro SUMOylation cascade, primary screen, biochemical, HTRF, uHTS; SUMO-conjugating enzyme UBC9 (Homo sapiens), P63279; HTRF SUMOylation assay, SAE1/SAE2 + UBC9; inhibition, % at 35 µM; hit rate 0.36% among 290,000; AID 2006, 2009; in the data active means inhibition above about 50%, passing the limit was not always enough; inconclusive means no clear call, values can overlap the other calls
Target sequence (P63279 whole entry, looked up): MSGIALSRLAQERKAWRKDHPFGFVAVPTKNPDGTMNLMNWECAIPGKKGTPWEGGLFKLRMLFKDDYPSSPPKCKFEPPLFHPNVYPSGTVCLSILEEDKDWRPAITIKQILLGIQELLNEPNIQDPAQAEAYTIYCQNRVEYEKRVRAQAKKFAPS
Numbers stand for hits; n = inactive; u = inconclusive; x = no result given; + = active, no number. Only some compounds are listed: those with a hit (about 4.7% of all), similar ones and a draw of the others. Unless noted, how the calls were made is not given here.

SMILES	ALR inh	MLLE-PAM2 inh	PABP polyA inh	eIF4H FP inh	Efflux pump inh	SUMO HTRF inh
CN1C(=O)NC(c2ccc(Cl)cc2)C2=C1CC(C)(C)CC2=O (stereo not given)	94	n	n	n	n	n
Cc1ccc2[nH]c(-c3ccccc3)cc(=O)c2c1	n	n	n	n	n	n
Cc1[nH]oc(=O)c1N=Nc1c(Cl)cccc1Cl	92.3	n	n	n	n	n
COC(=O)c1ccc(/C=C2\N=C(SC)SC2=O)cc1	99	n	n	n	n	n
CC1Cc2nc(SCC(=O)Nc3ccc(F)cc3F)n(C)c(=O)c2S1 (stereo not given)	99	n	n	n	n	n
CC1(C)OC(=O)C(=C2CCCN2)C(=O)O1	n	n	60	+	n	n
Nc1cc2c3c(cccc3c1)C(=O)N(CCN1CCCC1)C2=O	n	n	76.8	113.6	n	n
O=C(NCCc1ccccc1)C1CCN(S(=O)(=O)N2CCC3(CC2)OCCO3)CC1	n	n	n	n	n	n
Cc1cc(CNC[C@H]2O[C@@H](n3cnc4c(N)ncnc43)[C@H](O)[C@@H]2O)no1	x	n	x	x	x	x
OCCN1CCN(CC/C=C2/c3ccccc3Sc3ccc(Cl)cc32)CC1	n	n	x	x	n	x
CCn1cc(C(=O)N[C@@H](CCSC)C(=O)NCCN2CCOCC2)c(=O)c2cc3c(cc21)OCO3	n	n	n	n	n	n
O=C1NCCN(CC2CCN(CCc3ccccc3)CC2)C1=O	x	n	x	x	x	x
O=C(O)C1CC=CCC1C(=O)NC1CCCCC1 (stereo not given)	n	n	n	n	n	n
CCCCNc1cc(NC(C)=O)cc2cc(OC)c(OC)cc12	99	n	n	n	n	n
CNc1ccc(Br)cc(C(=O)/C=C/c2cccc(Cl)c2Cl)c1=O	x	n	65.4	n	x	n
COc1cc(/C=N/NC(=O)c2cccnc2)cc2c1OCO2	n	n	n	n	n	n
Nc1ccc(C(CC(=O)O)n2cccc2)cc1 (stereo not given)	n	n	1.2	67.4	n	n
CN(CCNC(=O)C1CCN(S(=O)(=O)N2CCOCC2)CC1)CCc1ccccc1	n	n	n	n	n	n
CCN(C(=O)CN1CCCc2ccccc21)c1c(N)n(Cc2ccccc2)c(=O)[nH]c1=O	x	x	109.0	98.9	x	n
C=CCc1c(C)nc(-c2ccccc2)nc1Nc1ccccc1O	n	n	+	n	n	n
CC1CCN(C(=O)N2c3ccccc3Sc3ccccc32)CC1	89	n	n	n	n	n
CC(C)COC(=O)N1CCCC(c2cc(C(=O)Nc3ccccc3Cl)no2)C1 (stereo not given)	x	n	x	x	x	x
CC(C)c1nnc(NC(=O)CCC2CCCCC2)s1	n	n	n	n	n	n
O=C(O)CC1S/C(=N/N=C/c2ccc(-c3ccc(Cl)cc3[N+](=O)[O-])o2)NC1=O (stereo not given)	82	n	n	n	n	n
O=C(COc1ccccc1)N1CCN=C1SCc1cccnc1	99.7	n	n	n	n	n
C#Cc1ccc(NC(=O)C2(C)CCN2C(=O)c2cc(C)n(C)n2)cc1 (stereo not given)	x	n	x	x	x	x
CC(=O)NC1C(=O)N=C(SCC(=O)Nc2ccc(C(F)(F)F)cc2Cl)NC1=O (stereo not given)	98	n	n	n	n	n
CSc1cccc(NC(=O)CN2C(=O)c3ccccc3S2(=O)=O)c1	95.2	n	n	n	n	n
O=C(COC(=O)c1ccccc1O)Nc1cccc2ccccc12	n	n	x	x	n	x
